The structures appear in SMILES notation. Where a name gives a salt, the structure may show the parent alone. In all, about 2,800 compounds were measured (“cell viability relative to vehicle”: median about 1.1, lowest 2% from about 0.19 on). The list comes from a sample in which the lowest values are over-represented; it also holds similar structures and randomly drawn compounds.

The subject of this test is NCI-H2228 parental. Description: cell viability relative to vehicle (fraction of vehicle); NCI-H2228 is an ALK-positive lung cancer line and DTP means drug-tolerant persister; higher = less growth inhibition. To be noted: 100 nM; treatment time 6 days. A digest of the protocol: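 Each value is viability relative to vehicle-treated cells, measured as ATP with the CellTiter-Glo 3D Cell Viability Assay. Parental NCI-H2228 cells and drug-tolerant persisters (1000 nM targeted drug, 13 days) in 384-well plates received the 3114-agent TargetMol anti-cancer compound library at 100 nM, or DMSO, and were read 6 days later.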
As for `CCNC(=O)c1cc2c(-c3cc(C(C)(C)O)ccc3Oc3c(C)cc(F)cc3C)cn(C)c(=O)c2[nH]1`, the cell viability stood at 0.898. `C[C@H](NC(=O)CCC(F)(F)F)C(=O)N[C@@H]1C(=O)N(CCO)c2ncccc2-c2ccccc21` [Crenigacestat]: the cell viability stood at 1.05. For `CC(C)=CCC[C@](C)(O[C@@H]1O[C@H](CO)[C@@H](O)[C@H](O)[C@H]1O)[C@H]1CC[C@]2(C)[C@@H]1[C@H](O)C[C@@H]1[C@@]3(C)CC[C@H](O[C@@H]4O[C@H](CO)[C@@H](O)[C@H](O)[C@H]4O[C@@H]4O[C@H](CO)[C@@H](O)[C@H](O)[C@H]4O)C(C)(C)[C@@H]3CC[C@]12C` [Ginsenoside Rd], the cell viability was determined as 1.18. To `C=CC(=O)Nc1ccc(CN2C(=O)N(c3cc(OC)cc(OC)c3)Cc3cnc(Nc4ccc(N5CCN(C)CC5)cc4)nc32)cc1` belongs 0.858. `OC[C@H]1O[C@@H](Oc2ccc3c(c2)OC[C@H]2c4cc5c(cc4O[C@@H]32)OCO5)[C@H](O)[C@@H](O)[C@@H]1O` [Trifolirhizin]: the cell viability worked out at 1.02. Turning to `O=c1cc(N2CCOCC2)oc2c(-c3ccc4c(c3)OCCO4)csc12`, the cell viability worked out at 1.14. To `Nc1ccccc1NC(=O)CCCCCCC(=O)Nc1ccccc1` belongs 1.09; to `Cc1c[nH]c2nc(Nc3ccc(N4CCN(C)CC4)c(F)c3)nc(-c3cccc(CC#N)c3)c12`, 0.777; to `Cc1ncc(CCCN(C)C)cc1Nc1ncc2c(n1)-c1ccc(C(F)(F)F)cc1NC(=S)C2`, 0.178. In the case of `C=C(C)[C@@H]1CC[C@]2(C)[C@H](CC=C3[C@@H]4[C@@H](C)[C@H](C)CC[C@]4(C)CC[C@]32C)[C@@]1(C)CCC(=O)O` [Roburic acid], the cell viability turned out to be 1.08. Then `CC1=C[C@]2(O)O[C@@]3(CC2=C(C)C)[C@@H](C)CC[C@@H]13` [Curcumenol], with 1.1; and `CC(=O)O[C@H]1CC(=O)OC(C)(C)[C@@H]2CC(=O)[C@]3(C)[C@H](CC[C@@]4(C)[C@@H](c5ccoc5)OC(=O)[C@H]5O[C@]543)[C@@]12C` [Nomilin], with 1.13; and `CC(=O)O[C@@H]1C[C@H](O)[C@@]23CO[C@@H](O)[C@]1(C)[C@@H]2C[C@@H](O)[C@]1(C)[C@@H]3C(=O)[C@H](OC(C)=O)[C@@]2(C)[C@H](c3ccoc3)C[C@H]3O[C@]321` [Toosendanin], with 0.147. Then `CC(C)=CCC(OC(=O)C=C(C)C)C1=CC(=O)c2c(O)ccc(O)c2C1=O` (stereo not drawn) [beta, beta-dimethylacrylshikonin], with 1.03; and `CC1(C)CC[C@]2(C(=O)O)CC[C@]3(C)C(=CC[C@@H]4[C@@]5(C)CCC(=O)C(C)(C)[C@@H]5CC[C@]43C)[C@@H]2C1` [Oleanonic Acid], with 1.12; and `O=C(NC1CCOCC1)c1ccc(-c2cc(-c3c[nH]nc3-c3ccccn3)ccn2)cc1`, with 1.01. Then `COCCN1CCN(Cc2ccc(-c3n[nH]c4c3C(=O)c3c(NC(=O)NN5CCOCC5)cccc3-4)cc2)CC1`, with 0.253. Take `O=C(Nc1c[nH]nc1-c1nc2ccc(CN3CCOCC3)cc2[nH]1)NC1CC1`: the cell viability was found to be 0.106. To `CCCCCCCCNc1cc(=O)[nH]c(=O)[nH]1` belongs 1.01; to `CCC(=O)Oc1ccc2c(c1)CCC1C2CCC2(C)C(OC(=O)CC)CCC12` (stereo not drawn) [17-Beta-Estradiol-3,17-Dipropionate], 1.24. Consider `CCCOc1ccc(CCc2nc3cc(-c4c(C)noc4C)ccc3n2CCN2CCOCC2)cc1` [PF-CBP1 hydrochloride], for which the cell viability is 1.06. Regarding `O=C(Nc1ccc(OC(F)(F)Cl)cc1)c1cnc(N2CC[C@@H](O)C2)c(-c2cc[nH]n2)c1` [Asciminib], the cell viability is 1.11.

As to `NC(=O)Cc1cc[nH]n1` [1H-Pyrazole-3-acetamide], the cell viability stood at 0.268. Then `CONC(=O)Nc1ccc(-c2sc3c(c2CN(C)Cc2ccccc2)c(=O)n(-c2ccccc2)c(=O)n3Cc2c(F)cccc2F)cc1` [Sufugolix], with 0.979. Then `CN1CCN(Cc2ccc(Nc3ncc(Cl)c(Nc4ccccc4S(=O)(=O)N(C)C)n3)cc2)CC1`, with 0.0869; and `COc1cc(N2CCC(N3CCN(C)CC3)CC2)ccc1Nc1ncc(Cl)c(Nc2ccccc2S(=O)(=O)C(C)C)n1`, with 0.421. Then `CNS(=O)(=O)c1ccccc1Nc1nc(Nc2ccc(N3CCN(C)CC3)cc2OC)ncc1Cl` [ALK inhibitor 2], with 0.448; and `O=C(/C=C/c1ccc(O)cc1)C1=C(O)C(O)([C@@H]2O[C@H](CO)[C@@H](O)[C@H](O)[C@H]2O)C(O)=C([C@@H]2O[C@H](CO)[C@@H](O)[C@H](O)[C@H]2O)C1=O` (some centres not stated) [Hydroxysafflor yellow A], with 1.07; and `CCOCc1nc2c(N)nc3ccccc3c2n1CC(C)(C)O` [Resiquimod], with 1.06. For `O=C(Nc1cccc(-c2ccccc2)c1)OC1CCCCC1`, the cell viability was determined as 1.01. To `COc1ccc(CCc2cc(OC)c(OC)c(OC)c2)cc1O` [Erianin] belongs 0.335; to `CCNC(=O)c1noc(-c2cc(C(C)C)c(O)cc2O)c1-c1ccc(CN2CCOCC2)cc1` [Luminespib], 0.0552. As to `CCNC(=O)c1noc(-c2cc(Cl)c(O)cc2O)c1-c1ccc(OC)cc1`, the cell viability was 0.237. Then `O=C(Nc1ccc(CN2CCOCC2)cc1)c1ccc(-c2cccc(Cl)c2)o1`, with 0.775. To `CC1(C)CC[C@]2(C(=O)O)CC[C@]3(C)C(=CC[C@@H]4[C@@]5(C)CC[C@H](O[C@@H]6O[C@H](C(=O)O)[C@@H](O)[C@H](O[C@@H]7OC[C@@H](O)[C@H](O)[C@H]7O)[C@H]6O)C(C)(C)[C@@H]5CC[C@]43C)[C@@H]2C1` [Momordin Ic] belongs 1.1; to `C[C@@]1(CO)C[C@@H](O)C[C@@]2(C)[C@@H]3CC[C@](C)([C@@H](O)CO)C=C3CC[C@H]12` [Kirenol], 1.1. As to `Cc1c(CN2CCN(c3cccc(C(F)(F)F)c3)CC2)cc(-c2ccccc2)n1NC(=O)c1ccncc1` [Sudoterb free base], the cell viability is 1.05. As for `Cc1ccc([N+](=O)[O-])cc1S(=O)(=O)N(C)/N=C/c1cnc2ccc(Br)cn12` [PIK-75  hydrochloride], the cell viability is 0.153. As for `Cc1ccc([N+](=O)[O-])cc1S(=O)(=O)N(C)/N=C/c1cnc2ccc(Br)cn12`, the cell viability came out at 0.165. To `Cc1ccccc1C(C(=O)NC1CCCCC1)N(C(=O)Cn1cnc2ccccc21)c1cccc(F)c1` (configuration not stated) belongs 1.19. Then `CCC(=O)Nc1cccc(Oc2nc(Nc3ccc(N4CCN(C)CC4)cc3OC)ncc2Cl)c1`, with 1.22; and `C=CC(=O)Nc1cccc(Oc2nc(Nc3ccc(N4CCN(C)CC4)cc3OC)ncc2Cl)c1`, with 1.19; and `CN1CCN(c2ccc(OC(F)(F)F)c(Nc3ncc4c(n3)-c3c(c(C(N)=O)nn3CCO)CC4)c2)CC1`, with 0.168. Then `CCCCc1nc2ccc(NC(=O)NC3CCCCC3)cc2n1Cc1ccc(-c2ccccc2C(=O)O)cc1`, with 1.08; and `Cc1cc2cc(Oc3ccnc(Nc4cccc(CS(=O)(=O)NCCN(C)C)c4)n3)ccc2[nH]1` [Sulfatinib], with 1.03. Take `Cc1nc(=O)c2cc(CN(C)c3ccc(C(=O)N[C@@H](CCC(=O)O)C(=O)O)s3)ccc2[nH]1` [Raltitrexed]: the cell viability was 0.151. For the compound `CN(Cc1cnc2nc(N)nc(N)c2n1)c1ccc(C(=O)N[C@@H](CCC(=O)O)C(=O)O)cc1` [Methotrexate], the cell viability came to 0.375. To `Nc1nc(=O)c2c([nH]1)NCC(CNc1ccc(C(=O)N[C@@H](CCC(=O)O)C(=O)O)cc1)N2C=O` (some centres not stated) [Calcium folinate] belongs 1.08.

Consider `COc1cc(/C=C/CO)cc(OC)c1O[C@@H]1O[C@H](CO)[C@@H](O)[C@H](O)[C@H]1O` [eleutheroside-b], for which the cell viability was found to be 1.13. Then `CCCCNNC(=O)c1ccc(-c2cccc(F)c2F)cc1`, with 1.03; and `COc1cc(/C=C/C(=O)NCCn2c(C(F)(F)F)cc3ccccc32)cc(OC)c1OC`, with 1.05. Then `COc1cc(CCC(=O)CC(=O)CCc2ccc(O)c(OC)c2)ccc1O` [Tetrahydro Curcumin], with 1.03. With `CCCS(=O)(=O)Nc1ccc(F)c(C(=O)c2c[nH]c3ncc(-c4ccc(Cl)cc4)cc23)c1F` [Vemurafenib], the cell viability turned out to be 1.2. To `CS(=O)(=O)Nc1cc(-c2ccc3ncnc(Nc4ccc(F)c(Cl)c4)c3c2)cnc1Cl` belongs 1.08; to `COc1ncc(-c2ccc3nccc(-c4ccnnc4)c3c2)cc1NS(=O)(=O)c1ccc(F)cc1F` [Omipalisib], 0.148; to `CO[C@@H](C)Cn1c(=O)n(C)c2cnc3ccc(-c4cncc(C(C)(C)O)c4)cc3c21`, 0.412. In the case of `O=C(O)c1c[nH]c2cc(Cl)c(-c3ccc(C4(O)CCC4)cc3)cc12`, the cell viability is 1.09. For `C/C=C1\NC(=O)[C@H]2CSSCC/C=C/[C@H](CC(=O)N[C@H](C(C)C)C(=O)N2)OC(=O)[C@H](C(C)C)NC1=O` [Romidepsin], the cell viability worked out at 0.0515. With `CCN(CC)CCNc1ccc(C)c2sc3ccccc3c(=O)c12` [Lucanthone], the cell viability was 0.956. As for `COCC[n+]1c2c(n(Cc3cnccn3)c1C)C(=O)c1ccccc1C2=O`, the cell viability was found to be 0.0796. Take `COc1ccc(S(=O)(=O)Nc2ccccc2C=Cc2ccncc2)cc1`: the cell viability stood at 0.238. To `C[C@@H]1O[C@@H](O[C@@H]2[C@@H](O)[C@H](OCCc3ccc(O)c(O)c3)O[C@H](CO)[C@H]2OC(=O)/C=C/c2ccc(O)c(O)c2)[C@H](O)[C@H](O)[C@H]1O` [Verbascoside] belongs 1.03; to `CN(C(=O)CNC(=O)/C=C/c1cccc(Cl)c1)C1CCS(=O)(=O)CC1`, 0.834; to `O=C(CNc1ccc2ccccc2c1)N/N=C/c1cc(Br)c(O)c(Br)c1O`, 1.05. For the compound `COC(=O)C1=CO[C@@H](O[C@@H]2O[C@H](CO)[C@@H](O)[C@H](O)[C@H]2O)[C@H]2[C@@H]1[C@H](O)C[C@]2(C)OC(C)=O` [8-O-Acetylshanzhiside methyl ester], the cell viability was 0.898.

Turning to `OCC1(O)COc2cc(O)ccc2-c2cc(O)c(O)cc2C1` (configuration not stated) [Protosappanin B], the cell viability was determined as 1.04.

For the compound `O=c1cc(-c2ccc(O)c(-c3c(O)cc(O)c4c(=O)cc(-c5ccc(O)cc5)oc34)c2)oc2cc(O)cc(O)c12` [Amentoflavone], the cell viability stood at 1.08.

For the origin of these results see the supplement of paper PMC10600219.
